Measured values reported in PubChem BioAssay.
For part of these data: Results with a measured potency or affinity are listed apart. Calls of active or inactive are those of the source. Unless noted, no rule for the calls is given here. Residues, ends and D or L forms follow the SMILES beside them. *: point of attachment. Octanoyl = CCCCCCCC(=O)*

Columns and labels:
[1] = antimalarial activity against Dd2 strain (AID 2302;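 active = growth inhibition above 50% at the single 2 µM test dose, taken to imply half-maximal potency below 2 µM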;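 also: 0% = DMSO untreated growth and 100% = chloroquine plus artemisinin killed control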); settings: P. falciparum Dd2 in RBCs, LDH growth readout, 72 h; at 2 µM; active compounds read high
[2] = human hepatoma cell viability loss – ATP luminescence, cytotoxicity control for P. falciparum antimalarial project, primary screen (AID 2303;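 active = inhibition above 50%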;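 also: 0% = DMSO wells and 100% = digitonin-killed cells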); settings: HepG2 viability, 24-48 h, at 10 µM, active compounds read high
[3] = target: L-lactate dehydrogenase (Plasmodium falciparum (isolate CDC / Honduras)) (UniProt Q27743); assay: PfLDH activity inhibition – cell lysate, 3D7 strain, counter-screen for P. falciparum growth inhibition project (AID 2304);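 also: 0% = vehicle and 100% = reference inhibitor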; settings: P. falciparum 3D7 crude extract, LDH APAD/NBT absorbance; at 2 µM; active compounds read high
[4] = inhibition of 3D7 malaria parasite growth – strain 3D7 (AID 2306);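 also: 0% = DMSO wells and 100% = chloroquine plus artemisinin control wells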; settings: P. falciparum 3D7 erythrocytic growth, LDH absorbance, 72 h; at 2 µM; active compounds read high
[5] = target: Calcium-dependent protein kinase 1 (Plasmodium falciparum (isolate 3D7)) (UniProt P62344); assay: PfCDPK1 kinase inhibitors, biochemical, TCAMS library (AID 1159585; cut-off not given, nearly all actives have IC50 up to about 0.98 µM;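 also: inhibitors leave more ATP so luminescence rises with inhibition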); settings: recombinant PfCDPK1, Kinase-Glo ATP depletion luminescence
[6] = target: Plasmodium falciparum protein kinase 6 (PK6, PF3D7_1337100) (UniProt Q8IDW1); assay: PfPK6 kinase inhibitors, biochemical, TCAMS library (AID 1159586); settings: recombinant PfPK6, Kinase-Glo ATP depletion luminescence
[7] = target: Protein kinase 7 (PK7), Plasmodium falciparum 3D7 (PF3D7_0213400) (UniProt Q7YTF7); assay: inhibition of Plasmodium PK7 catalytic activity – biochemical, TCAMS antimalarial set, Kinase-Glo luminescence (AID 1159587); settings: recombinant PfPK7, Kinase-Glo ATP depletion luminescence
[8] = target: Calcium-dependent protein kinase 4 (Plasmodium falciparum (isolate 3D7)) (UniProt Q8IBS5); assay: PfCDPK4 kinase inhibitors, biochemical, TCAMS library (AID 1159588; cut-off not given, nearly all actives have IC50 up to about 0.91 µM); settings: recombinant PfCDPK4, Kinase-Glo ATP depletion luminescence
Chain of Calcium-dependent protein kinase 4 (Plasmodium falciparum (isolate 3D7)) (Q8IBS5 whole entry, looked up): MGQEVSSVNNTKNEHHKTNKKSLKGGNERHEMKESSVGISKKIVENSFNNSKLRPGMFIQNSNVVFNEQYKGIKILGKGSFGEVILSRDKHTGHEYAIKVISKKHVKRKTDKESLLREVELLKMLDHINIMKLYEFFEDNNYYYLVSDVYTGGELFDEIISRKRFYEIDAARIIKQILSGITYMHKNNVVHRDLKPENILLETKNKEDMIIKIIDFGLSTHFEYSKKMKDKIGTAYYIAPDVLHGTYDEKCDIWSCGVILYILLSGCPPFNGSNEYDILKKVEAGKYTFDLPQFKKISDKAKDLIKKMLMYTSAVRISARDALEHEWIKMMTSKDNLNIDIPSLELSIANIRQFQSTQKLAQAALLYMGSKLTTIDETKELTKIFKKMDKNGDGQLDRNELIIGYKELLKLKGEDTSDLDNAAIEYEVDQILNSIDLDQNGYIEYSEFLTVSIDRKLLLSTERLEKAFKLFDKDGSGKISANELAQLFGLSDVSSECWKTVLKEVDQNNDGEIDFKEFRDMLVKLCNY

Chain of Plasmodium falciparum protein kinase 6 (PK6, PF3D7_1337100) (Q8IDW1 1-305): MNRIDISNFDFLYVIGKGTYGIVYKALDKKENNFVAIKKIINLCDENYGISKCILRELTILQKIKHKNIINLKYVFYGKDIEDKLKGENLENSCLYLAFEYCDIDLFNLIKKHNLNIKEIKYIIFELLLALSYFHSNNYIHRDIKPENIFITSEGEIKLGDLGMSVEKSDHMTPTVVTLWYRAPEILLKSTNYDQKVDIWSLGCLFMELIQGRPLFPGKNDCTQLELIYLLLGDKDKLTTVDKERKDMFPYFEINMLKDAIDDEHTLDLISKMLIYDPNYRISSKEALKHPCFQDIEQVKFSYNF
Chain of Protein kinase 7 (PK7), Plasmodium falciparum 3D7 (PF3D7_0213400) (Q7YTF7 1-343): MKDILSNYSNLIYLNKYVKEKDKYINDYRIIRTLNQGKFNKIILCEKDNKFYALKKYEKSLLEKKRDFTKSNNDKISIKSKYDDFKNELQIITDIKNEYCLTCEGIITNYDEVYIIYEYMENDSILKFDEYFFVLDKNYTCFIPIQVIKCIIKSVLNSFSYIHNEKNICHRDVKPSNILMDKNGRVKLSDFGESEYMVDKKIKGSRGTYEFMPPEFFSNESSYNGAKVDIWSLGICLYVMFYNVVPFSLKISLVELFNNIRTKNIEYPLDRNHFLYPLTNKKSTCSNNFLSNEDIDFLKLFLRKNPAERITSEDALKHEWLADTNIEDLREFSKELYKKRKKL
Chain of Calcium-dependent protein kinase 1 (Plasmodium falciparum (isolate 3D7)) (P62344 whole entry, looked up): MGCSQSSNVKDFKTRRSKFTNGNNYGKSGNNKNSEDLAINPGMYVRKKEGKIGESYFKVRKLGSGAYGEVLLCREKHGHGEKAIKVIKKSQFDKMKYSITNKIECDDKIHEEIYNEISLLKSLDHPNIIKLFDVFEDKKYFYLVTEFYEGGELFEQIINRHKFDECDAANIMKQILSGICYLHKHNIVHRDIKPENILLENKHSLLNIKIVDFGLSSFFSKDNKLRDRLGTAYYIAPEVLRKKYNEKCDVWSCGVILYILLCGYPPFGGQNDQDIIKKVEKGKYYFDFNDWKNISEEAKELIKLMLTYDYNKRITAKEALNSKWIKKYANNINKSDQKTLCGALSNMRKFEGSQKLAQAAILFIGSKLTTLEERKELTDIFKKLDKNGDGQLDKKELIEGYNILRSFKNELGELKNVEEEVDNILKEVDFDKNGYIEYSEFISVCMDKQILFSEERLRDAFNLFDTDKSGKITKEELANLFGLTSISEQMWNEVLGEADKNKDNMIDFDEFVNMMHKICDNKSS
Chain of L-lactate dehydrogenase (Plasmodium falciparum (isolate CDC / Honduras)) (Q27743 whole entry, looked up): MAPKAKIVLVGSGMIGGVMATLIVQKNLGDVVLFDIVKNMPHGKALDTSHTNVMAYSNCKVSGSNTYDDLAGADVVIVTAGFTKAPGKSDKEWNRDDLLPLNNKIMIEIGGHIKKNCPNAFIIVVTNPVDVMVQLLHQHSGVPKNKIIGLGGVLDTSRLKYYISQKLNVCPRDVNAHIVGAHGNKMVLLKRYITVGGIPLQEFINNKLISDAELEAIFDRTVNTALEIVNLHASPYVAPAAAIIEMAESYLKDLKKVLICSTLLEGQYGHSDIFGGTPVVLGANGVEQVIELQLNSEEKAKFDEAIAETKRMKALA

CN1CCN(c2ccnc3ccc(NC(=O)Nc4ccccc4Br)cc23)CC1
active: growth inhibition [1] 95% | growth inhibition [4] 100%
inactive: inhibition [2] 4% | inhibition [3] -3% | outcome [5] | outcome [6] | outcome [7] | outcome [8]

CC(C)(C)c1ccc(OC(=O)c2ccc(NC(=O)N[C@@H](Cc3ccc(O)cc3)C(=O)NC3CCN(Cc4ccc(O)cc4)C3)cc2)cc1 (some centres not stated)
inactive: inhibition [2] 0% | inhibition [3] -3% | outcome [5] | outcome [6] | outcome [7] | outcome [8]
active: growth inhibition [1] 67% | growth inhibition [4] 92%

CC(=O)Nc1csc(-c2cnc(/C=C(\C)C[C@@H]3OC[C@H](C[C@@H]4O[C@H]4[C@@H](C)[C@H](C)O)[C@@H](O)[C@H]3O)o2)c1
active: growth inhibition [4] 94%
inactive: growth inhibition [1] 8% | inhibition [2] 1% | inhibition [3] 0% | outcome [5] | outcome [6] | outcome [7] | outcome [8]

Cc1cc(CNC(=O)c2ccc(-c3ccc(-c4nc5ccc(C(F)(F)F)cc5[nH]4)s3)cc2)on1
active: growth inhibition [1] 56% | growth inhibition [4] 93%
inactive: inhibition [2] 15% | inhibition [3] -1% | outcome [5] | outcome [6] | outcome [7] | outcome [8]

CC(C)C1C(O)=C(c2ccc3ccccc3c2)C(=O)N1CC1CCCCC1 (configuration not stated)
active: growth inhibition [4] 84%
inactive: growth inhibition [1] 43% | inhibition [2] 11% | inhibition [3] -3% | outcome [5] | outcome [6] | outcome [7] | outcome [8]

Cc1cccc2[nH]c(-c3ccc(-c4cccc(CNCC5CCCO5)c4)s3)nc12 (configuration not stated)
active: growth inhibition [4] 93%
inactive: growth inhibition [1] 11% | inhibition [2] 26% | inhibition [3] -8% | outcome [5] | outcome [6] | outcome [7] | outcome [8]

COc1cc2nc(N3CCC(CNC(=O)c4ccc(C(C)=O)cc4)CC3)nc(N)c2cc1OC
inactive: growth inhibition [1] 15% | inhibition [2] 10% | inhibition [3] 1% | outcome [5] | outcome [6] | outcome [7] | outcome [8]
active: growth inhibition [4] 96%

CCCCCCCC(=O)N[C@@H](Cc1ccccc1)C(=O)N[C@H](C(=O)O)C(C)C (Octanoyl-Phe-Val-OH)
active: growth inhibition [4] 89%
inactive: growth inhibition [1] -7% | inhibition [2] -8% | inhibition [3] 2% | outcome [5] | outcome [6] | outcome [7] | outcome [8]

COc1ccc2nccc(N3C[C@H]4C[C@@H]3CN4CCNCc3ccc4c(n3)NC(=O)CS4)c2n1
inactive: growth inhibition [1] 0% | inhibition [2] 21% | inhibition [3] 1% | outcome [5] | outcome [6] | outcome [7] | outcome [8]
active: growth inhibition [4] 99%

O=C(Nc1cccc(-c2ccc(CN3CCC(O)CC3)cc2)c1)c1cccc(Cl)c1
active: growth inhibition [4] 96%
inactive: growth inhibition [1] 2% | inhibition [2] 11% | inhibition [3] -11% | outcome [5] | outcome [6] | outcome [7] | outcome [8]

CN1CCCN(c2ccnc3cc4c(cc23)N(C(=O)c2ccc(C(F)(F)F)cc2)CC4)CC1
active: growth inhibition [1] 63% | growth inhibition [4] 101%
inactive: inhibition [2] 10% | inhibition [3] 1% | outcome [5] | outcome [6] | outcome [7] | outcome [8]

O=S(=O)(NCCN1CCCC1)c1ccc(-c2ccc(CNCc3ccc(F)cc3)cc2)cc1F
active: growth inhibition [4] 82%
inactive: growth inhibition [1] 21% | inhibition [2] 40% | inhibition [3] 2% | outcome [5] | outcome [6] | outcome [7] | outcome [8]

Clc1cccc(Cl)c1CCNCC1CCN(CC2CCCCC2)CC1
active: growth inhibition [1] 94% | growth inhibition [4] 98%
inactive: inhibition [2] 39% | inhibition [3] -5% | outcome [5] | outcome [6] | outcome [7] | outcome [8]

Cc1[nH]c2ccccc2c(=O)c1[N+](=O)[O-]
inactive: growth inhibition [1] -2% | inhibition [2] 5% | inhibition [3] -5% | outcome [5] | outcome [6] | outcome [7] | outcome [8]
active: growth inhibition [4] 88%

COc1ccc2nccc([C@@H](O)CN3CCC(NC[C@H](Cc4ccccc4)NC(=O)OC(C)(C)C)CC3)c2c1
active: growth inhibition [1] 86% | growth inhibition [4] 98%
inactive: inhibition [2] 18% | inhibition [3] 6% | outcome [5] | outcome [6] | outcome [7] | outcome [8]

O=C(NC1CCN(CC2(c3ccccc3)CCCC2)CC1)c1[nH]ncc1Cl
active: growth inhibition [1] 87% | growth inhibition [4] 83%
inactive: inhibition [2] -3% | inhibition [3] 5% | outcome [5] | outcome [6] | outcome [7] | outcome [8]

COc1cc(Cc2cnc(N)nc2N)ccc1OCc1ccc(-c2csnn2)cc1
active: growth inhibition [4] 97%
inactive: growth inhibition [1] -2% | inhibition [2] 33% | inhibition [3] -4% | outcome [5] | outcome [6] | outcome [7] | outcome [8]

Cc1onc(-c2c(F)cccc2Cl)c1C(=O)Nc1ccccc1I
inactive: inhibition [2] -8% | inhibition [3] -4% | outcome [5] | outcome [6] | outcome [7] | outcome [8]
active: growth inhibition [1] 52% | growth inhibition [4] 99%

O=c1cc(NCCNCc2cccc(-c3ccccc3)c2)[nH]c2ccccc12
inactive: inhibition [2] -2% | inhibition [3] -6% | outcome [5] | outcome [6] | outcome [7] | outcome [8]
active: growth inhibition [1] 68% | growth inhibition [4] 93%

Cc1cccc(-c2cccc3c(NC(=O)N4CCc5cc6nccc(N7CCN8CCC[C@H]8C7)c6cc54)cccc23)n1
active: growth inhibition [1] 68% | growth inhibition [4] 94%
inactive: inhibition [2] 14% | inhibition [3] -6% | outcome [5] | outcome [6] | outcome [7] | outcome [8]

CC(C)C(C(=O)Nc1ccc2c(c1)OCO2)c1ccc(Cl)cc1 (configuration not stated)
inactive: inhibition [2] 25% | inhibition [3] -7% | outcome [5] | outcome [6] | outcome [7] | outcome [8]
active: growth inhibition [1] 89% | growth inhibition [4] 98%

COc1ccc(NC(=O)/C=C/c2ccccc2Cl)cc1OCCN1CCC(NCc2cccnc2)CC1
inactive: inhibition [2] 12% | inhibition [3] 1% | outcome [5] | outcome [6] | outcome [7] | outcome [8]
active: growth inhibition [1] 88% | growth inhibition [4] 101%

CCCC[C@@H](C(=O)NCCc1ccc(Cl)cc1)N1C(=O)CCC1C(=O)Nc1ccc(Cl)c(Cl)c1 (some centres not stated)
active: growth inhibition [4] 95%
inactive: growth inhibition [1] 2% | inhibition [2] 4% | inhibition [3] 2% | outcome [5] | outcome [6] | outcome [7] | outcome [8]

Cc1cc(N[C@@H](Cc2ccccc2)C(=O)NCc2cccc(F)c2)nc(NCCCOC(C)C)n1
inactive: inhibition [2] 10% | inhibition [3] -2% | outcome [5] | outcome [6] | outcome [7] | outcome [8]
active: growth inhibition [1] 94% | growth inhibition [4] 101%

C=CCn1c(=N)c(C(=O)NC2CCCCC2)cc2c(=O)n3cccc(C)c3nc21
active: growth inhibition [1] 58% | growth inhibition [4] 92%
inactive: inhibition [2] 0% | inhibition [3] 4% | outcome [5] | outcome [6] | outcome [7] | outcome [8]

O=S(=O)(c1ccccc1C(F)(F)F)C1C[C@H]2CC[C@@H](C1)N2S(=O)(=O)c1ccc(Cl)c(C(F)(F)F)c1 (some centres not stated)
inactive: inhibition [2] 4% | inhibition [3] -3% | outcome [5] | outcome [6] | outcome [7] | outcome [8]
active: growth inhibition [1] 99% | growth inhibition [4] 97%

CCCCCCCCc1c(C)[nH]c(C)c(C#N)c1=O
inactive: inhibition [2] 0% | inhibition [3] 4% | outcome [5] | outcome [6] | outcome [7] | outcome [8]
active: growth inhibition [1] 96% | growth inhibition [4] 97%

Cc1cccc(Cn2c(Cc3ccccc3)nnc2Sc2ccc([N+](=O)[O-])c(C#N)c2)c1
active: growth inhibition [4] 91%
inactive: growth inhibition [1] 3% | inhibition [2] 17% | inhibition [3] -2% | outcome [5] | outcome [6] | outcome [7] | outcome [8]

COc1ccc2nccc([C@@H](O)CN3CCC(NCc4cc5cc(C)ccc5s4)CC3)c2c1
inactive: inhibition [2] 13% | inhibition [3] 3% | outcome [5] | outcome [6] | outcome [7] | outcome [8]
active: growth inhibition [1] 74% | growth inhibition [4] 92%

Cc1cccc2[nH]c(-c3cccc(-c4cccc(NC(=O)N[C@@H]5C[C@H]5c5ccccc5)c4)c3)nc12
inactive: growth inhibition [1] 28% | inhibition [2] -4% | inhibition [3] -1% | outcome [5] | outcome [6] | outcome [7] | outcome [8]
active: growth inhibition [4] 98%

CCN(CC)CCN(Cc1ccc(-c2ccc(C(F)(F)F)cc2)cc1)C(=O)Cn1c(SCc2ccc(F)cc2)cc(=O)c2ccccc21
inactive: inhibition [3] -5% | outcome [5] | outcome [6] | outcome [7] | outcome [8]
active: growth inhibition [1] 70% | inhibition [2] 50% | growth inhibition [4] 101%

COc1ccc(C(=O)N[C@@H](CC(C)C)C(=O)N[C@H](/C=N/NC(=O)c2ccccc2)CCc2ccccc2)cc1OCCN1CCOCC1
inactive: inhibition [2] 2% | inhibition [3] 1% | outcome [5] | outcome [6] | outcome [7] | outcome [8]
active: growth inhibition [1] 86% | growth inhibition [4] 96%

COc1ccc2nccc([C@@H](O)CN3CCC(NCc4cc5ccc(Cl)cc5[nH]4)CC3)c2c1
active: growth inhibition [1] 61% | growth inhibition [4] 99%
inactive: inhibition [2] 30% | inhibition [3] 4% | outcome [5] | outcome [6] | outcome [7] | outcome [8]

CC(Cc1ccc(OCCN2CCN(c3cccc(C(F)(F)F)c3)CC2)cc1)NCC(O)c1cccc(C(F)(F)F)c1 (configuration not stated)
inactive: inhibition [2] 11% | inhibition [3] 0% | outcome [5] | outcome [6] | outcome [7] | outcome [8]
active: growth inhibition [1] 91% | growth inhibition [4] 97%

CCCCCN1CCC(CNS(=O)(=O)c2ccc(C(=O)Nc3cccc(C(F)(F)F)c3)cc2)CC1
active: growth inhibition [4] 98%
inactive: growth inhibition [1] 13% | inhibition [2] 13% | inhibition [3] -7% | outcome [5] | outcome [6] | outcome [7] | outcome [8]

CCN(CC)CCCC(C)Nc1cc(C=Cc2ccccc2Cl)nc2cc(Cl)ccc12 (configuration not stated)
active: growth inhibition [1] 77% | growth inhibition [4] 99%
inactive: inhibition [2] 0% | inhibition [3] -2% | outcome [5] | outcome [6] | outcome [7] | outcome [8]

Cc1ccc(CCC(C)NCC(O)c2cccc(Cl)c2)cc1 (configuration not stated)
inactive: inhibition [2] 2% | inhibition [3] -4% | outcome [5] | outcome [6] | outcome [7] | outcome [8]
active: growth inhibition [1] 97% | growth inhibition [4] 97%

COc1ccc2nccc(N3CCC(NCCNCc4cc5c(cn4)OCCO5)C3)c2n1 (configuration not stated)
active: growth inhibition [4] 99%
inactive: growth inhibition [1] 3% | inhibition [2] 8% | inhibition [3] -3% | outcome [5] | outcome [6] | outcome [7] | outcome [8]

CN1CCN(Cc2cccc(-c3ccc4c(Nc5ccc(Oc6cccnc6)cc5)ccnc4c3)c2)CC1
active: growth inhibition [1] 100% | growth inhibition [4] 100%
inactive: inhibition [2] 15% | inhibition [3] 0% | outcome [5] | outcome [6] | outcome [7] | outcome [8]
